# CYP2C9 inhib – inhibitors of human CYP2C9 | P11712 | CYP2C9 Supersomes, luciferin-H conversion, luminescence | inhibition, % at 5 µM | actives 20% (n = 96,000) | AID 777;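 active = blocking of liver enzyme CYP2C9 beyond about 50% at 5 µM, limit read from the data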
# PLAP activator – human PLAP activation | actives 1.2% (n = 96,000) | activation fold at 20 µM | purified PLAP enzyme, luminescent substrate read-out; active compounds read high | P05187 | AID 696; in the data active = activation fold above about 2
# Target sequence (P05187 whole entry, looked up): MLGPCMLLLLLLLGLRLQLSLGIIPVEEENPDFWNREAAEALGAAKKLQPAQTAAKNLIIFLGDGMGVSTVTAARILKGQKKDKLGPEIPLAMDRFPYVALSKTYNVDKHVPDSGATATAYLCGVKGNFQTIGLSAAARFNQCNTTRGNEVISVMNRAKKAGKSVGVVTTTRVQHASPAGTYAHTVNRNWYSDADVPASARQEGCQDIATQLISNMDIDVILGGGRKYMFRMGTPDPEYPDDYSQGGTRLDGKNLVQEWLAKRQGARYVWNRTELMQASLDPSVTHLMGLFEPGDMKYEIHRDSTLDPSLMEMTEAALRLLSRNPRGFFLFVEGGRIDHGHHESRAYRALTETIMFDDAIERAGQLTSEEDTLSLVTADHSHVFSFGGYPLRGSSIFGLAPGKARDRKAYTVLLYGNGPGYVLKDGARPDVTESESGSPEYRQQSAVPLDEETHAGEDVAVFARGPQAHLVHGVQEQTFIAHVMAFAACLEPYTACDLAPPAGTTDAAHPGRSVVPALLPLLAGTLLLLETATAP
# CYP2C19 activ – cytochrome P450 2C19 (human) activation | P33261 | recombinant CYP2C19, luciferin-H EGE luminescence; active compounds read high; 0 = fully inhibited enzyme, 1 = untreated enzyme | activation factor at 5 µM | 96,000 tested, under 10 active | AID 1025;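 active = activation factor of at least 2 at 5 µM in the primary screen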
# CYP2C9 act – increases human cytochrome P450 2C9 activity; P11712; recombinant CYP2C9, luciferin-H conversion, luminescence; active compounds read high; factor 1 = untreated enzyme, 0 = blocked; activation factor at 5 µM; actives 1.4% (n = 96,000);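 active = activation factor of 2 or more for CYP2C9 at a 5 µM dose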
# CYP2C19 inh – blocks human cytochrome P450 2C19. CYP2C19 Supersomes, luciferin-H EGE luminescence, 30 min. inhibition, % at 5 µM. actives 21% (n = 96,000);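 active = CYP2C19 inhibition above a set limit at 5 µM in the primary screen, cut at about 50% in these data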
# Hits are given with their value; n = inactive. Only some compounds are listed: those with a hit (about 31% of all), similar ones and a draw of the others.
SMILES,CYP2C9 inhib,PLAP activator,CYP2C19 activ,CYP2C9 act,CYP2C19 inh
CCCNC(=O)c1ccc2c(c1)C1C3CCC(C3)C1C(c1ccccc1)N2 (centres undefined),100.0,2.6,n,n,88.7
CC(C)OC(=O)C1CC=CCC1C(=O)Nc1ccc(Cl)cc1 (centres undefined),52.5,n,n,n,91.3
O=C(NC(Cc1ccccc1)C(=O)OCC(=O)N1CCc2ccccc21)c1ccco1 (centres undefined),n,n,n,n,n
Cc1ccc(C(=O)Nc2c3c(nn2C(C)(C)C)CS(=O)(=O)C3)cc1C,n,n,n,n,99
COc1ccccc1NC(=O)CSc1nnc(C2CCCCC2)o1,n,n,n,n,55.5
Cc1c(C(=O)NC(C)c2ccncc2)oc2ccccc12 (centres undefined),83.1,n,n,n,82.4
Cc1cc(NC(=O)CSc2nnc(-c3ccoc3C)n2N)no1,n,n,n,n,n
CCCn1c(=O)c2c(C(=O)OCC)cc(-c3ccco3)nc2n(CCC)c1=O,61,n,n,n,n
COc1ccccc1N(CC(=O)NC(C)(C)C)C(=O)Cn1nnc(-c2ccc(C)o2)n1,n,n,n,n,n
COc1cccc(NC(=O)C(C#N)Cc2ccncc2)c1 (centres undefined),77.4,n,n,n,99.8
Cn1c(=O)c(Cc2ccccc2)c(O)c2ccccc21,n,n,n,n,70.8
CN=C1SC(CC(=O)Nc2sc(C)c(C)c2C(=O)OC)C(=O)N1C (centres undefined),57.6,n,n,n,n
Cc1csc(NC(=O)CSc2nnc(-c3ccoc3C)o2)n1,n,n,n,n,n
Fc1ccc(Br)cc1C1C=C(c2cccnc2)Nc2ncnn21 (centres undefined),54,n,n,n,88
CCn1c(CNC(=O)Cc2ccc(OC)cc2)nnc1SCC(=O)Nc1nccs1,n,n,n,n,n
CCn1nc(C(=O)OC2CCOC2=O)c2ccccc2c1=O (centres undefined),n,n,n,n,n
COCCNC(=O)CSCc1nc(-c2ccc(SC)cc2)oc1C,n,n,n,n,n
O=C(CSc1nnc(-c2ccncc2)o1)Nc1ccccc1Cl,n,n,n,n,90.5
CCCn1c(=O)c2c(C(F)(F)F)cc(-c3ccco3)nc2n(CCC)c1=O,n,n,n,n,n
O=C(Nc1ccccc1)NC1(C(=O)NCc2ccco2)CCCCC1,n,n,n,n,n
O=C(c1ccc(Br)s1)N1CCN(Cc2ccc3c(c2)OCO3)CC1,n,n,n,n,n
COc1ccc(C(=O)NC2CCCCC2)cc1S(=O)(=O)N1CCCC1,53.4,n,n,n,n
COCCNC(=O)c1ccc(CS(=O)(=O)c2ccccc2)o1,n,n,n,n,n
Cc1ccc(CS(=O)(=O)c2ccccc2-c2nnc(-c3ccc(Cl)cc3)o2)cc1,91,n,n,n,n
C=CCn1c(SCC(=O)c2ccc(O)c(O)c2)nnc1-c1ccccc1OC,n,n,n,n,74.8
SMILES,CYP2C9 inhib,PLAP activator,CYP2C19 activ,CYP2C9 act,CYP2C19 inh
Cc1cc(C)c2cccc(NC(=S)NC(=O)c3ccccc3)c2n1,n,n,n,n,n
Nc1c(C(=O)NCCN2CCOCC2)c2nc3ccccc3nc2n1-c1cccc(F)c1,n,2,n,n,n
Cc1ccc(NS(=O)(=O)c2cc(C(=O)N3CCN(C)CC3)ccc2C)cc1,n,n,n,n,n
CCCCNC(=O)Nc1nnc(-c2ccc(Cl)cc2)o1,n,n,n,n,n
CC1CCN(S(=O)(=O)c2ccc(S(=O)(=O)N3CCN4CCCC4C3)cc2)CC1 (centres undefined),n,n,n,n,n
Cc1ccc(-c2nc3ccccc3c(=O)n2CCCN2CCOCC2)cc1,n,n,n,n,n
CCCCn1c(=O)n(C)c(=O)c2c(C(F)(F)F)cc(-c3ccncc3)nc21,n,n,n,n,73
Cc1cc(C)cc(C(=O)NCCn2cc(SCC(=O)N3CCOCC3)c3ccccc32)c1,n,n,n,n,n
Cc1cccc(OC(=O)CN2C(=O)C3C4CCC(C4)C3C2=O)c1C (centres undefined),n,n,n,n,n
N#Cc1nc(-c2ccccc2F)oc1NCc1cccc2c1OCO2,86,n,n,n,n
O=C(NCC1CCCO1)C1CCCN(S(=O)(=O)c2cccc3nsnc23)C1 (centres undefined),n,n,n,n,n
Fc1ccc(NCc2cccnc2)cc1F,n,n,n,n,n
